Compounds with a hit are over-represented: about 32% of the library has one in this group of screens.
CYP2C19 act: cytochrome P450 2C19 (human) activation | P33261 | 96,000 tested, under 10 active | recombinant CYP2C19, luciferin-H EGE luminescence; active compounds read high; 0 = fully inhibited enzyme, 1 = untreated enzyme | activation factor at 5 µM;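 active means activation factor of at least 2 at 5 µM in the primary screen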;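 further: 0 = wells with 2.5 mM tranylcypromine and 1 = vehicle-only wells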
PostGolgi yeast: growth inhibition of a yeast mutant, post-Golgi transport screen. post-Golgi transport phenotypic cell assay. inhibition, % at 10 µM. 98,000 compounds, 0.9% hits. AID 739;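 further: yeast cells grown in 1536-well plates; yeast grown about 18 h at 30C before absorbance read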
CYP2C9 activ: activators of human CYP2C9 | P11712 | recombinant CYP2C9, luciferin-H conversion, luminescence; active compounds read high; factor 1 = untreated enzyme, 0 = blocked | activation factor at 5 µM | 96,000 compounds, 1.4% hits | AID 1024;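 active means activation factor of 2 or more for CYP2C9 at a 5 µM dose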;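 further: 0 = sulfaphenazole-blocked wells and 1 = vehicle-only wells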
Target sequence (P11712 whole entry, looked up): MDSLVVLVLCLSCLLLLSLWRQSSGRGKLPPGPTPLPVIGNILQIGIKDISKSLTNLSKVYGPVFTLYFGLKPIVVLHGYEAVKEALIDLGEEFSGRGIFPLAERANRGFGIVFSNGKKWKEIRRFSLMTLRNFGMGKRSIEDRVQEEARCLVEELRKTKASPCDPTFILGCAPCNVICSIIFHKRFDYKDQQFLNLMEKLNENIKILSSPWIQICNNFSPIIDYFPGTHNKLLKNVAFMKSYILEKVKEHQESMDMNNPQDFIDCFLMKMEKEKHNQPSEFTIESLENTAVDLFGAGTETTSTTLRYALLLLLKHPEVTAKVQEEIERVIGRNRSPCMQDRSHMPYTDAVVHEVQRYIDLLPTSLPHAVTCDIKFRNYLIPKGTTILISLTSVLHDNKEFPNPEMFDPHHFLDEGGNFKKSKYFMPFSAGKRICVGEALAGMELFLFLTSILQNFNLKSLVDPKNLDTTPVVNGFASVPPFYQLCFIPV
PostGolgi ctrl: yeast control strain growth, post-Golgi counter-screen; efflux-deficient yeast background strain, growth absorbance A615, 16 h; inhibition, % at 10 µM; 98,000 compounds, 5% hits; AID 738
CYP2C9 inhib: human CYP2C9 inhibition; P11712; CYP2C9 Supersomes, luciferin-H conversion, luminescence; inhibition, % at 5 µM; 96,000 compounds, 20% hits; AID 777;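 active means blocking of liver enzyme CYP2C9 beyond about 50% at 5 µM, limit read from the data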
CYP2C19 inh: inhibitors of human CYP2C19; P33261; CYP2C19 Supersomes, luciferin-H EGE luminescence, 30 min; inhibition, % at 5 µM; 96,000 compounds, 21% hits;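 active means CYP2C19 inhibition above a set limit at 5 µM in the primary screen, cut at about 50% in these data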;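 further: plate controls were negative control wells for no effect and 2.5 mM tranylcypromine positive control for full effect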
Active calls of the source: *; . = no result given. Unless noted, no stated cut-off is given here; in the data, active means inhibition above about 30%; inactive means the rest.

SMILES | CYP2C19 act | PostGolgi yeast | CYP2C9 activ | PostGolgi ctrl | CYP2C9 inhib | CYP2C19 inh
CCCSc1nc(NCc2ccco2)c2c3c(sc2n1)COC(C)(C)C3 | 0.6 | -1 | 0.4 | 47* | 56* | 39
CCOCC(=O)Nc1cccc(NC(C)=O)c1 | 1 | -3 | 1.1 | 16 | -6 | 2
Cc1ccc(C2CC(c3cccc(Br)c3)Nc3nnnn32)cc1 (centres undefined) | 0.5 | 5 | 0.7 | 12 | 35 | 51*
C=CCn1c(SCC(=O)Nc2ccc3c(c2)OCCO3)nnc1-c1ccccn1 | 0.9 | 23 | 0.6 | -3 | 37 | 10
O=C1C2CCCN2C(c2ccc(F)cc2)N1c1cccc(Cl)c1 (centres undefined) | 0.8 | -3 | 0.9 | 5 | 9 | 17
COc1ccc(Cl)cc1NC(=O)CSc1nncn1-c1cccnc1 | 0.1 | 0 | 0.7 | -1 | 34 | 94*
CN(C(=O)COc1cc(=O)n(C)c2ccccc12)c1cccc(Cl)c1 | 0.8 | -3 | 0.8 | 14 | 19 | 17
COc1ccccc1CNC(=O)CN(C)CC(=O)Nc1cccc(F)c1 | 0.1 | 8 | 0.2 | 17 | 85* | 92*
COc1ccc(N(CC(=O)Nc2cc(Cl)ccc2OC)S(=O)(=O)c2c(C)noc2C)cc1 | 0.1 | -3 | 0.1 | 10 | 89* | 90*
COc1ccc2[nH]c3nc(SCc4nnc(-c5ccccc5)o4)nnc3c2c1 | 0.5 | 2 | 0.4 | 12 | 64* | 50
COc1ccc(C2/C(=C(/O)c3ccccc3)C(=O)C(=O)N2CCN2CCOCC2)c(OC)c1 (centres undefined) | 1 | 0 | 0.9 | 9 | 10 | -2
CSc1ccccc1NC(=O)Nc1ccccc1 | 0.4 | -1 | 0.7 | 10 | 30 | 58*
CCOC(=O)C1CCN(CC(=O)N2C(C)CCCC2C)CC1 (centres undefined) | 0.4 | -2 | 0.9 | -9 | 9 | 63*
Nn1c(SCC(=O)N2CCN(S(=O)(=O)c3ccccc3)CC2)nnc1-c1cccs1 | 1 | 2 | 1 | 3 | -1 | -2
CC(C)Cc1nc2n[nH]c(N)c2c2c1COC(C)(C)C2 | 1 | 1 | 1 | 8 | -4 | 0
c1cc2c(cc1CN1CCOCC1)OCO2 | 0.7 | -7 | 0.9 | 15 | 6 | 30
O=S(=O)(c1cccc2cccnc12)N1CCN(Cc2ccc3c(c2)OCO3)CC1 | 0.5 | -5 | 2.5* | 8 | -150 | 46
CCn1c2ccccc2c2nc3cc(S(=O)(=O)N4CCOCC4)ccc3nc21 | 0.8 | -1 | 0.2 | 28 | 85* | 22
COc1ccc(Cl)cc1NC(=O)NCCCl | 0.8 | 1 | 1.1 | 23 | -12 | 18
CS(=O)(=O)N(CC(=O)N1CCCCCC1)c1cccc(Br)c1 | 0.2 | -17 | 0.6 | -1 | 41 | 77*
O=C(NCCCNC(=O)c1cccs1)c1cccs1 | 0.7 | 2 | 0.6 | 20 | 42 | 27
CNc1nc(SCC(=O)OC)nc(N2CCOCC2)n1 | 1.1 | -2 | 1.1 | 13 | -12 | -10
COc1ccc(S(=O)(=O)N2Cc3ccccc3CC2C(=O)Nc2ccc3c(c2)OCO3)cc1 (centres undefined) | 0.2 | 12 | 0.4 | -3 | 62* | 85*
CCCCOc1ccc(C2(C)CC(=O)NC2=O)cc1 (centres undefined) | 0.5 | 14 | 0.8 | 30 | 15 | 51*
CC1CN(C(=O)CSc2nc(-c3ccc(F)cc3)cs2)CC(C)O1 (centres undefined) | 0.2 | -3 | 0.9 | 2 | 10 | 79*
SMILES | CYP2C19 act | PostGolgi yeast | CYP2C9 activ | PostGolgi ctrl | CYP2C9 inhib | CYP2C19 inh
O=C(c1ccco1)N1CCN(CC2CC3C=CC2C3)CC1 (centres undefined) | 0.9 | 0 | 1.1 | -5 | -7 | 10
CCOc1ccc(NC(=O)Cn2nnc(-c3ccccc3NC(=O)CC)n2)cc1 | 0 | -5 | 0.1 | -3 | 89* | 100*
CCOC(=O)N1CCN(C(=O)CCn2nc(-c3ccc(Cl)cc3)ccc2=O)CC1 | 0.9 | -3 | 0.9 | 7 | 13 | 10
Cc1ccc(C2=CSC3=NCCN23)c(C)c1 | 0.4 | 12 | 1 | -2 | 2 | 56*
O=C(NCc1cccs1)C1CC(=O)N(c2ccccc2)C1 (centres undefined) | 0.8 | 2 | 1.1 | 2 | -14 | 22
CSc1cccc(NC(=O)/C=C/c2ccccc2)c1 | 0.4 | -9 | 1.9 | -1 | -91 | 55*
O=C(Nc1cccc(Cl)c1)N1CCN2C(=O)c3ccccc3C12c1ccccc1 (centres undefined) | 0.5 | 18 | 0.4 | 4 | 57* | 49
